# This excerpt belongs to a sample that is enriched for hits.
# SF-1 inh = inhibitors of human nuclear receptor SF-1. Q13285. CHO-K1 Gal4-SF-1 LBD luciferase reporter. inhibition, % at 10 µM. actives 0.55% (n = 65,000). AID 525;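 active = inhibition above the mean inhibition of all tested compounds plus 3 SD, cut at about 48% in these data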;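 also: 0% = SF-1 transfected cells with DMSO and 100% = mock-transfected cells lacking SF-1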
# Target sequence (Q13285 whole entry, looked up, the tested form may be a part): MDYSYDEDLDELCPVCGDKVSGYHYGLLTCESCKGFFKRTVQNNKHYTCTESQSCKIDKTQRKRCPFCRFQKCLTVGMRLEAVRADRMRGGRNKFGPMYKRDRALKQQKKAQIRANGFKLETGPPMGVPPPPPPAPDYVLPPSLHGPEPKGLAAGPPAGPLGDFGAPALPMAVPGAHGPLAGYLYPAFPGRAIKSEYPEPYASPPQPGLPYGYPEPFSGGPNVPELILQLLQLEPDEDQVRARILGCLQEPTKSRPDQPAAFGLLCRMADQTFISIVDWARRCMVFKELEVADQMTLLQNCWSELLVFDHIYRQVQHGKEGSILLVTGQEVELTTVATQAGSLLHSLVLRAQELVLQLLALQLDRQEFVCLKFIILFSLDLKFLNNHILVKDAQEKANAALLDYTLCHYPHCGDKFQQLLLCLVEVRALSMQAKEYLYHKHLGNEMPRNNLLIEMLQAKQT
# Numbers without * were called inactive.
SMILES,SF-1 inh
COc1ccc(OC)c(-n2nnnc2SCC(=O)Nc2ccc(C(=O)N3CCCCC3)cc2)c1,14
COc1cccc(CC(NC(C)=O)C(=O)NC2CCN(c3c4c(nc5ncnn35)CCC4)CC2)c1 (centres undefined),-72
CN1CCN(c2nc(-c3ccccc3)nc3c2oc2ccccc23)CC1,5
COc1ccc(O)c(C(=O)CC(=O)c2ccc(F)cc2)c1,52*
Cc1cccc(CN2CCN(CC(=O)NCc3ccc(F)cc3)C2=O)c1,3
CCc1ccc(-c2cn3nc(C)c(C)nc3n2)cc1,81*
CC(=O)Nc1cccc(-c2nnc(-c3ccccc3)o2)c1,-51
CCOC(=O)C1CCCN(C(=O)CCCOc2cc(=O)n(C)c3ccccc23)C1 (centres undefined),14
Nc1nonc1C(=O)NCCNCc1cc(Br)ccc1OCc1ccc(F)cc1,57*
COC(=O)c1cc(OC)c(OCc2cc(C(=O)OC)oc2C)c(OC)c1,3
CCC(NC(=O)Nc1ncccc1C)(C(F)(F)F)C(F)(F)F,-7
O=C(c1ccccc1)C(CCC(CN1CCOCC1)C(=O)c1ccccc1)CN1CCOCC1 (centres undefined),74*
CCOC(=O)c1c(C)[nH]c(C(=O)COC(=O)C2CC2C)c1C (centres undefined),-54
CC(=O)c1cccc(NC(=O)N2CCCC2C(=O)Nc2c(C)cccc2C)c1 (centres undefined),23
CCOC(=O)N1CCN(C(=O)CN2C(=O)CC(C)(C)S(=O)(=O)c3ccccc32)CC1,-4
COc1cc(SC)ccc1C(=O)Nc1ccccc1C#N,-60
CCNC(=O)NC(=O)COC(=O)c1ccccc1SCC(=O)NC(=O)NCC,-69
Fc1ccc(-c2nnc(NC3=NCCCCC3)o2)cc1,62*
O=C(CN(C1CCCCC1)S(=O)(=O)c1ccc(Cl)cc1)NCCCO,-2
c1ccc(CCc2nc(-c3ccccn3)no2)cc1,-35
CN(Cc1nc(-c2ccccn2)no1)S(=O)(=O)c1ccc(Cl)cc1,-4
COc1cc(C2C(C#N)=C(N)Oc3cc(N)ccc32)cc(OC)c1OC (centres undefined),63*
CCOC(=O)NCC(C#CCN(CC)CC)N(CC)CC (centres undefined),8
C/C=C(\C)CN1CCc2cc(OC)c(OC)cc2C1,11
CCc1c(C)nc(SC)n(CC#N)c1=O,6
SMILES,SF-1 inh
c1csc(CCNc2ncnc3sc4c(c23)CCC4)c1,76*
Cc1cc(=O)[nH]c(N2CCN(Cc3ccccc3)CC2)n1,-5
CC(NC(=O)Nc1nnc(C(F)(F)F)s1)(C(F)(F)F)C(F)(F)F,94*
CC(C)Oc1ccc(/C(O)=C2/C(=O)C(=O)N(CCN(C)C)C2c2ccco2)cc1 (centres undefined),-28
Cc1nnc(NC(=O)c2ccc(S(=O)(=O)N(C)Cc3ccccc3)cc2)o1,22
O=C(Nc1ccc2c(c1)OCCO2)c1cnc2n(c1=O)CCS2,-91
Cc1ccc2oc3c(c(=O)c2c1)C(c1cccc(O)c1)N(c1ccccn1)C3=O (centres undefined),17
O=c1cc(NCC2CCCO2)[nH]c(=O)n1-c1ccc(Cl)cc1 (centres undefined),-8
COC(=O)CSc1nc(C)cc(Oc2ccccc2)n1,-7
CC1CCN(C(=O)C2Cc3ccccc3CN2S(=O)(=O)c2ccc(F)cc2)CC1 (centres undefined),-6
Cc1cc(-c2ccco2)n(CC(=O)NCc2ccco2)n1,-12
Cc1ccc(-c2csc3ncnc(Sc4nnc(CN5CCCCCC5=O)o4)c23)cc1,71*
CC(=O)c1cccc(NC(=O)CN(c2ccc(C)cc2)S(=O)(=O)c2cccc3nonc23)c1,9
c1ccc(-c2cn3c4c(sc3n2)CCCC4)cc1,73*
Oc1c(CN2CCOCC2)cc(COCc2ccccc2)c2cccnc12,73*
Cc1ccc(N2C(=O)Nc3ccc(Br)cc3C2(O)C(=O)NCCCN(C)C)cc1C (centres undefined),8
CCN(CC)c1ccc2c(c1)OC(N)=C(C#N)C2c1cccnc1 (centres undefined),65*
CC1N/C(=C\C(=O)c2ccccc2)N(O)C1(C)C (centres undefined),-30
COc1ccc(-c2c(C)n([O-])c3c([n+]2=O)CCC3)cc1OC,-4
CCc1ccccc1N(CC(=O)NCc1ccco1)C(=O)c1snc(C(N)=O)c1N,-5
COc1ccc(-n2ccnc2SCC(=O)NCc2ccc3c(c2)OCO3)cc1,-6
CCOC(=O)c1ccc(NC(=O)N(CC)CC)cc1,-63
O=C(NCc1ccc(F)cc1)C1C2C=CC3(CN(Cc4cccnc4)C(=O)C13)O2 (centres undefined),-1
CN(C)CCN1C(=O)C(=O)/C(=C(/O)c2ccccc2)C1c1ccccc1F (centres undefined),-2
CCOC(=O)C1=C(C)N(C)C(C)=C(C(=O)OCC)C1c1cccnc1,-16
SMILES,SF-1 inh
COc1ccc(Nc2ncc3c(n2)CC(c2ccc(OC)cc2)CC3=O)cc1 (centres undefined),10
Cc1csc2nc(CNS(=O)(=O)c3ccc4c(c3)CCCC4)cn12,-14
CCN(c1ccccc1)c1ncnc2c1cnn2-c1ccccc1,-59
COC(=O)c1c(-c2cccnc2)csc1NC(=O)c1cc(C)on1,-80
CC1=C(C)CC(C(=O)c2ccccc2)C(C(=O)O)C1 (centres undefined),20
COC1Cc2ccccc2N(C(=O)N2CCN(CCO)CC2)c2ccccc21 (centres undefined),0
O=C(Nc1ccc2c(c1)OCCO2)c1c(F)cccc1F,-56
CCc1ccc2oc(-c3cc(N)ccc3Cl)nc2c1,17
Cc1cc(NC(=O)CCCS(=O)(=O)c2nc(-c3cccs3)cc(C(F)(F)F)n2)no1,48*
COc1cccc(OC)c1NC(=O)Cc1nn(C)c(=O)c2ccccc12,-3
CCOC(=O)C(C)Oc1cccc2c(=O)n(CC(=O)Nc3ccc4c(c3)OCCO4)ccc12 (centres undefined),82*
CC(=O)/C=C(\C)Nc1ccc(-c2cnc(-c3ccccc3)o2)cc1,-57
Cc1onc(-c2ccccc2Cl)c1-c1nc(-c2ccccn2)no1,-7
O=C(N(c1ccccc1)c1ccccc1)n1ccnc1,10
COC(=O)c1sccc1NC(=O)CN1CCN(c2ccc(F)cc2)CC1,-9
O=c1[nH]c(CN2CCN(Cc3ccccc3)CC2)nc2sc3c(c12)CCC3,-5
Cn1c(COc2ccc3ccccc3c2)nnc1SCC(=O)O,10
Cn1c(-c2ccc(F)cc2)cnc1SCC(=O)Nc1ccccc1N1CCOCC1,-70
Nc1nc(-c2ccc3c(c2)OCCO3)cs1,-64
Cc1cccc(N(C)C(=S)Oc2ccc3ccccc3c2)c1,-9
O=C(Cn1nc(-c2ccc(Cl)cc2)ccc1=O)NCCN1CCOCC1,3
Cc1cc(Nc2ccccc2)n(-c2ccccc2)n1,6
COc1cc2ccccc2cc1C(=O)Nc1cccnc1,-50
CCN(CC)c1ccc(C=N/C(C#N)=C(\N)C#N)cc1,-57
CC(C)OC(=O)Cn1c(=O)oc2ccccc21,-7
SMILES,SF-1 inh
O=C(NCc1ccco1)c1ccc2nc3sc4c(c3c(=O)n2c1)CCCC4,60*
COc1cc2c(C#N)c(N3CCc4ccccc4C3)nc(N)c2c(N)n1,-8
CN(C(=O)c1cnc2n(c1=O)CCS2)C1CCCCC1,-1
O=C(CN1C(=O)C2CC=C(Cl)CC2C1=O)N1CCOCC1 (centres undefined),2
O=S1(=O)C=C(Sc2nc3cc(Cl)ccc3o2)c2ccccc21,71*
COCCN(CC(=O)Nc1ccc(F)cc1)S(=O)(=O)c1ccc(S(=O)(=O)N2CCCC2)cc1,3
CCOc1cccc(C(=O)Nc2cccc(-c3nnc(-c4ccc(C)cc4)o3)c2)c1,11
c1ccc(OCCSc2nnnn2-c2ccccc2)cc1,-63
O=C(NCCCn1ccnc1)C1c2ccccc2Oc2ccccc21,5
CC1(c2ccccc2)NC(=O)N(CCN2C(=O)c3ccccc3C2=O)C1=O (centres undefined),-3
CC1CCCN(c2ncnc3c2cnn3-c2ccccc2)C1 (centres undefined),48*
CCSc1nnc(NC(=O)c2nn(C(C)C)c(=O)c3ccccc23)s1,8
Cc1ccc(C)c(NC(=O)CSc2nnc(-c3ccncc3)n2N)c1,0

# Assay outcomes: PubChem, The Scripps Research Institute Molecular Screening Center
